# This is a sample that favours compounds with a hit; in the whole collection about 14% have one here.
# Pf growth 48h: P. falciparum growth inhibition at 48 hours (one generation) | P. falciparum luciferase growth in erythrocytes, 48 h | Potency, µM (series often up to 28.7 µM), for inactives: top-dose activity change, negative = inhibition, usual class: inhibitors | 5.9% of 310,000 active; further: potency means the concentration at half of the fitted maximal effect
#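 Erythrocytes infected with P. falciparum carrying an integrated firefly luciferase reporter (2% hematocrit, 0.1% parasitemia final) were exposed to compounds in RPMI 1640 with 0.5% Albumax at 37 C, 5% CO2. Growth inhibition was scored as reduced luminescence.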
# HCMV inh: blocks human cytomegalovirus replication; HFF cells, HCMV-luciferase reporter, 72 h; hits give low values; activity change, negative = inhibition, % at 57.5 µM; 4.5% of 410,000 active; AID 1259415; in the data active means activity change below about -60%; inconclusive means no clear call, values can overlap the other calls; inactive means above about -39%
#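 Human foreskin fibroblasts infected with luciferase-reporter HCMV at MOI 1 PFU/cell, compounds at two doses. Luciferase measured 72 h post infection; normalized to buffer-only basal and Salinomycin (10uM) controls.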
# Pf growth 96h: P. falciparum growth inhibition at 96 hours. P. falciparum luciferase reporter growth, 96 h. Potency, µM (series often up to 28.7 µM), inactives show at the top dose activity change, negative = inhibition, hits mostly inhibitors. 6.9% of 320,000 active; further: potency means the concentration at half of the fitted maximal effect
#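 Compounds incubated with erythrocytes infected by luciferase-expressing P. falciparum (2% hematocrit, 0.05% parasitemia final) for 96 hours, 37 C in 5% CO2. Growth inhibition scored as decreased luciferase luminescence.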
# Lassa entry inh: inhibitors of Lassa virus binding or cell entry. Lassa virus pseudotype entry inhibition, cell reporter. 1.2% of 300,000 active. Potency, µM (highest dose often 37.9 µM), for the others: top-dose activity change, negative = inhibition, actives largely listed as inhibitors; calls by dose curve; tested in HEK293 cells; further: potency means the concentration at half of the fitted maximal effect; nearly all actives have a fitted effect of over 50% in size
# MARV entry inh: blocks Marburg virus binding to or entry into cells; Marburg virus pseudotyped entry inhibition, cell reporter; Potency, µM (highest dose often 37.8 µM), for the others: at the top dose activity change, negative = inhibition, usual class: inhibitors; 1.8% of 300,000 active; AID 540276; calls by dose curve; tested in HEK293 cells; further: potency means the concentration at half of the fitted maximal effect
# HCV inhibitor: HCV inhibition. Huh7.5.1 HCVcc-Cre infection, luciferase reporter, 44 h. Potency, µM (titrated, usually from 41.8 µM), for the others: at the highest dose activity change, negative = inhibition, most hits filed as inhibitors. 3.4% of 340,000 active; further: potency means the concentration at half of the fitted maximal effect
#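 A cell-based infection assay in which seeded cells (1,000 per well) receive test compound after 4 h, are inoculated with HCVcc-Cre at approximately 0.5 moi, and are incubated 44 h before luminescence detection.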
# The depositor's hits bear a star; ? = inconclusive; . = no result given; ! = a repeat was not active; [ ] = remark or other dose. Unless noted, the call rests on the fitted dose curve; in most records, active means well fitted inhibition curve with a large enough effect; inconclusive means small, poorly fitted or top-dose-only effect, or another doubt; inactive means no such curve, though single readings can be large or run the other way. On the % scale 0 is the no-effect control and ±100 the full control effect.
SMILES,Pf growth 48h,HCMV inh,Pf growth 96h,Lassa entry inh,MARV entry inh,HCV inhibitor
CCOc1cccc(-c2c(C(=O)N/N=C/c3ccc(Br)cc3)nnn2-c2nonc2N)c1,?,-33.3,2.62µM*,.,.,?
COc1cc(/C=C/C(=O)c2ccc(C)cc2)ccc1OCC#N,?,0.4,?,10µM*,?,?
CCN1CCN(c2ccc(NC(=O)c3cc(S(=O)(=O)N4CCCC4)ccc3Cl)cc2)CC1,?,-12.5,?,.,.,?
Cc1ccc(NC(=O)Cn2cc3c(n2)CCC(C)C3)cc1C (stereo not drawn),.,9.3,.,-5.2%[46.1 µM],11.1%[46.1 µM],.
CC1CCN(CCCNS(=O)(=O)c2ccc3c(c2)CCN3C(=O)C2CC2)CC1,8.1%,15.3,?,.,.,-11.4%
CC1(C)CC(=O)c2cc(OCC(=O)NCCCN3CCN(c4ccc(F)cc4)CC3)ccc2O1,?,?,9.9%,?,23.1µM*,10µM*
CCSc1nc2sc3c(c2c(=O)n1-c1ccccc1)CCN(C(C)C)C3,1.47µM*,?,0.828µM*,.,.,?
O=C(O)c1ccccc1N=Cc1c(O)n(-c2nccs2)c(=O)c2ccccc12,6.7%,?,0.6%,.,.,-4.1%
Brc1ccc2ncnc(NCc3ccccc3)c2c1,?,-96.2*,129.6%,?,?,10µM*
COc1cccc(CNCc2cccc(Br)c2)c1OC,5.1%,-33.3,249.3%,-10.1%,-14.6%[46.1 µM],-29.0%
CC(=O)Nc1ccc(C(=O)CSc2ncn(-c3ccccc3)n2)cc1,33.2%,79.8,13.1µM*,-8.6%,0.0%,?
COCCc1ncc(CN2CCC(C(=O)Nc3ccc(-n4cccn4)cc3)CC2)cn1,?,.,0.9%,2.4%,?,.
C[C@]12CCC(=O)C=C1CC[C@@H]1[C@@H]2[C@@H](O)C[C@@]2(C)[C@H]1CC[C@]2(O)C(=O)COP(=O)(O)O,4.6%,.,7.57µM*,.,.,.
C[C@]12CCC(=O)C=C1CC[C@@H]1[C@@H]2[C@@H](O)C[C@@]2(C)[C@H]1CC[C@]2(O)C(=O)COC(=O)CCC(=O)O,13.1µM*!,13.7,11.7µM*!,?,?,-4.1%[8.37 µM]
CCOC(=O)C(NC(C)=O)C(OC(C)=O)c1cccc(N(CCCl)CCCl)c1 (stereo not drawn),?,-63.8*,10.4µM*,?,?,-19.8%
CCCCCNC(=O)c1cc(S(=O)(=O)N2CCCC2)ccc1F,-14.0%,-16.5,11.7µM*,-23.9%,36.7%,25.6%
COC(=O)c1sc(N)c(C(=O)OC)c1Cn1ncc(Cl)c(Cl)c1=O,13.1µM*,45.5,8.28µM*,?,?,11.2µM*
O=C(CCn1c(=O)c2cccn2c2cccnc21)N1CCN(c2ccc(F)cc2)CC1,.,68.0,.,-4.3%[46.1 µM],.,.
CCOC(=O)C1=C(Nc2ccccc2)CC(C)(O)C(C(=O)OCC)C1c1ccc(Br)cc1 (stereo not drawn),14.7µM*,21.6,?,-0.9%,?,?
Cc1c(/C=N/NC(N)=O)c2ccccn2c1C(=O)c1ccncc1,-3.4%,-14.1,-3.8%,.,.,-7.7%
CCC(=O)N1[C@H](CO)[C@@H]2c3ccccc3N(C(=O)Nc3ccc(Cl)cc3)C[C@@H]21,.,21.2,.,.,.,.
Cc1ccc(C(=O)NC(NC(=O)c2ccc(C)cc2)c2cccc([N+](=O)[O-])c2)cc1,?,-60.2*,?,-16.8%,-23.5%,-3.2%
COc1cc(OC)c(NC(=O)C(NS(=O)(=O)c2cccc3nsnc23)c2ccccc2)cc1Cl (stereo not drawn),.,13.1,.,6.0%[46.1 µM],-29.9%[46.1 µM],.
COCCNC(=S)N1CCC2CC1c1cc(-c3ccc4c(c3)OCO4)ccc12 (stereo not drawn),.,-21.5,.,.,.,.
CCC1(c2ccc(F)cc2)NC(=O)N(CC(=O)Nc2cccc(S(=O)(=O)N3CCCCC3)c2)C1=O (stereo not drawn),?,-39.4,?,-9.8%,?,10µM*
SMILES,Pf growth 48h,HCMV inh,Pf growth 96h,Lassa entry inh,MARV entry inh,HCV inhibitor
CCn1nc(C)c(CNC(=O)c2cc(COc3ccc(C)nc3)on2)c1C,-4.2%,-24.4,0.2%,?,?,11.2µM*
CN(C)S(=O)(=O)c1ccc(C(=O)NCCSc2c(-c3ccccc3)[nH]c3ccccc23)cc1,.,-71.6*,.,?,-5.3%[46.1 µM],.
O=C(C1=C[C@@H](c2ccccc2)C[C@@H](OCc2ccc(CO)cc2)O1)N1CCN(Cc2ccc3c(c2)OCO3)CC1,?,-1.5,?,.,.,11.2µM*
CC(C)[C@@H]1Cc2c(C#N)c(N)n(C)c(=S)c2CO1,.,.,.,.,3.2%,.
Cc1nc2ccc(NC(=O)C3(C)CCCN(C(C)C)C3)cc2o1 (stereo not drawn),.,14.7,.,.,.,.
O=C(C[C@H]1C/C=C\CCCC(=O)OC[C@H]2CCCN2C1=O)NCCO,.,0.1,.,.,.,?
COc1ccc(NS(=O)(=O)c2cc(NC(=O)c3sccc3C)ccc2N2CCOCC2)cc1,10.4µM*,0.0,?,.,.,?
COc1ccc(CN2C3CCCC2CC(NC(=O)Nc2ccccc2C)C3)cc1 (stereo not drawn),?,0.4,?,0.0%,?,?
O=C(NCCc1ccccc1)c1ccc(CS(=O)(=O)c2ccc(Cl)cc2)o1,?,-60.3*!,-1.2%,-27.9%[46.1 µM],.,19.1%
CC1(C(=O)Nc2ccc(F)c(Cl)c2)Cc2c(-c3ccc(C(N)=O)cc3)ccnc2O1 (stereo not drawn),.,-22.7,.,.,.,.
CC(CNC(=O)Cn1ccc(N)nc1=O)c1ccccc1 (stereo not drawn),8.5%,-7.8,-1.9%,.,.,-5.9%
C[C@@H](Oc1ccccc1)c1nnn(Cc2ccccc2)c1-c1c([C@@H](C)Oc2ccccc2)nnn1Cc1ccccc1,?,-72.4*,6.57µM*,.,.,-21.4%
CC1=Nc2ccc(Br)cc2C(c2ccccc2)N1CC(=O)NN (stereo not drawn),?,-19.2,7.9%,.,.,16.1%
O=C(COC(=O)c1ccc(OC(F)F)cc1)NCCNC(=O)COC(=O)c1ccc(OC(F)F)cc1,16.8%,-18.1,24.6%,1.0%[46.1 µM],15.9%[46.1 µM],-2.7%
Cc1cc2oc(=O)cc(CN(C)Cc3ccccc3)c2cc1C,.,14.0,.,.,.,.
N#Cc1cccc(NC(=O)CSc2nc3c(cc2C#N)N2CCC3CC2)c1,.,-82.7*,.,?,?,.
N/C(=N\OC(=O)C1CC1)c1ccc([N+](=O)[O-])s1,?,-16.3,6.57µM*,-7.6%,6.1%,-12.1%
Cc1ccc2nc3n(c(=O)c2c1)-c1ncccc1C(=O)NC3Cc1ccccc1 (stereo not drawn),.,-37.9,.,.,.,.

# Screening results (PubChem BioAssay)
